# High-throughput results from PubChem.
# Only some compounds are listed: those with a hit (about 11% of all), similar ones and a draw of the others.
# USP17 inh: inhibitors of human USP17 deubiquitinase; A8MUK1; purified USP17, Ub-rhodamine cleavage fluorescence, 3 h; inhibition, % at 50 µM; hit rate 6.5% among 47,000
# USP30 block: inhibitors of human USP30 deubiquitinase; Q70CQ3; purified USP30, Ub-rhodamine cleavage fluorescence; inhibition, % at 25 µM; hit rate 5.3% among 47,000; AID 1645860
# Target sequence (Q70CQ3 whole entry, looked up): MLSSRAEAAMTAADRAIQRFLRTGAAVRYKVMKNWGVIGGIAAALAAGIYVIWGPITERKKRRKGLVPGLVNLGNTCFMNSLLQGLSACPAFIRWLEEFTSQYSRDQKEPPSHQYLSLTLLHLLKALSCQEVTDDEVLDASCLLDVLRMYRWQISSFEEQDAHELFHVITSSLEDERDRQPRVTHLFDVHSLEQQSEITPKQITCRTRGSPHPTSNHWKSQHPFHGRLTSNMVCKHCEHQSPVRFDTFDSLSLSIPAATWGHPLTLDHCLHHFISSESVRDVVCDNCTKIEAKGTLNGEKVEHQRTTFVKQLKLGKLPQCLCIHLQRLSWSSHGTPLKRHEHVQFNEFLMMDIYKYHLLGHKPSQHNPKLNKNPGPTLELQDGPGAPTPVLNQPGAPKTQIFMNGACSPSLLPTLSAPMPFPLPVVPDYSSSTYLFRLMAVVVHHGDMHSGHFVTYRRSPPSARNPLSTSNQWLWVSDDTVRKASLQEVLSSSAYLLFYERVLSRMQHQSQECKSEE
# USP28 inh: blocks human USP28 ubiquitin-rhodamine cleavage | purified USP28, Ub-rhodamine cleavage fluorescence, 30 min | hit rate 3% among 47,000 | Q96RU2 | inhibition, % at 25 µM
# The depositor's hits bear a star; i = inactive; . = no result shown. No stated cut-off is given here; in the data, active means inhibition above about 30%; inactive means the rest.
SMILES,USP17 inh,USP30 block,USP28 inh
CCCN1C(=O)SC(CC(=O)Nc2ccc(C(=O)OCC)cc2)C1=O (centres undefined),-22,-24,-9
Cc1cccc(-n2nc(C)c3c2NC(=O)CC3C(=O)c2ccc3c(c2)OCO3)c1 (centres undefined),0,8,10
COc1ccc(C)cc1NC(=O)N1CCC2(CC1)Nc1ccccc1-n1cccc12,-2,11,14
CC(NC(=O)COc1ccc2ccccc2c1)C(=O)O (centres undefined),0,2,-8
Cc1ccc2cnn(CC(=O)NCc3cccc(F)c3)c2c1,23,6,7
COc1cccc(-n2cc(-c3nc(-c4cccnc4)no3)c3ccccc3c2=O)c1,28,31*,15
O=C(O)C(c1c[nH]c2cc(OCc3ccccc3)ccc12)N1CCCC1 (centres undefined),1,-2,2
COc1ccccc1-c1nc(-c2cn(Cc3ccc(C)cc3)nn2)no1,8,30*,21
O=C(Cc1ccccc1)N1CCN(c2nc3c(F)cc(F)cc3s2)CC1,-12,8,6
CC(NC(=O)c1ccccc1)c1nc2ccccc2n1CC(=O)Nc1ccc(F)cc1 (centres undefined),39*,17,8
Cc1ccccc1Nc1nc(-c2cnc(N3CCCC3)nc2C)cc(=O)[nH]1,-2,9,6
CC1CC(=O)N(Cc2ccc(F)cc2)c2ccccc2S1(=O)=O (centres undefined),16,19,12
N#Cc1c2c(c3nncn3c1N1CCOCC1)CN(Cc1ccccc1)CC2,-29,-152,-30
O=C(Cn1cc(S(=O)(=O)Cc2ccc(Cl)cc2)c2ccccc21)N1CCCC1,-10,-7,1
CC(C)Cc1nc2sc3c(SCC(=O)NC(c4ccccc4)c4ccccc4)ncnc3c2c2c1CCC2,0,12,1
c1ccc2c(-c3nc(C4CC4)no3)nnc(NCCCn3cccn3)c2c1,-6,-12,-6
O=C1C(O)=C(c2ccccc2)C2CCCN12 (centres undefined),-26,32*,-8
Cc1c2oc3c(C)ccc(C(=O)N[C@@H]4C(=O)N[C@H](C(C)C)C(=O)N5CCC[C@H]5C(=O)N(C)CC(=O)N(C)[C@@H](C(C)C)C(=O)O[C@@H]4C)c3nc-2c(C(=O)N[C@@H]2C(=O)N[C@H](C(C)C)C(=O)N3CCC[C@H]3C(=O)N(C)CC(=O)N(C)[C@@H](C(C)C)C(=O)O[C@@H]2C)c(N)c1=O,35*,-158,-40
CCN(Cc1ccc(OC)cc1)S(=O)(=O)c1ccc(OC)c(-c2noc(C)n2)c1,-2,-3,-19
COc1ccc(OC)c(NC(=O)COC(=O)c2ccccc2Nc2ccccc2)c1,27,27,11
CC(C)NC(=O)CCc1nnc2ccc(N3CCCC3)nn12,0,0,0
CC1CC(=O)c2c(cc3c(-c4c(O)cc(O)c5c(O)c6c(cc45)OC(C)CC6=O)c(O)cc(O)c3c2O)O1 (centres undefined),88*,9,85*
COc1ccc(-n2ccnc(SCc3ccc(Cl)cc3)c2=O)cc1,33*,15,36*
O=C1Nc2ccc(S(=O)(=O)NCCCCCCNS(=O)(=O)c3ccc4c5c(cccc35)C(=O)N4)c3cccc1c23,17,-293,38*
Cc1ccc(C)c(NC(=O)c2c(C)sc3c(=O)n(C(C)C)cnc23)c1,44*,45*,-2
SMILES,USP17 inh,USP30 block,USP28 inh
Cc1cc(=O)n2c(n1)NC(N1CCCCC1)=NC2c1ccccn1 (centres undefined),5,7,0
Cc1c(C)c2ccc(OC(C)C(=O)NCc3ccncc3)cc2oc1=O (centres undefined),11,11,14
COc1cc(O)c2c(=O)c(-c3ccc(O)cc3)coc2c1,73*,14,30*
CCN1CCN(CCCN2C(=O)C3C(C(=O)Nc4ccc(C(C)C)cc4)C4C=CC3(O4)C2C(=O)NC2CCCCC2)CC1 (centres undefined),9,15,2
O=C(C1CCN(c2nc3cccnc3s2)CC1)N1CCC(Cc2ccccc2)CC1,7,20,22
CC(C)c1nc2c(c(=O)c3ccccc3n2C)c(=O)n1CCc1ccccc1,4,50*,35*
CC(C)(C)NC(=O)N1CCCN(C2CCN(Cc3ccccc3)C2=O)CC1 (centres undefined),7,6,10
CC(=O)Nc1c(-c2ccc3c(c2)OCO3)c(=O)c2ccccc2n1C,12,49*,5
O=C(c1n[nH]c2ccccc12)N1CCOC(c2cnccn2)C1 (centres undefined),6,19,0
Cc1ccc(NC(=O)c2ccc(NS(=O)(=O)c3c(C)noc3C)cc2)c(C)c1,3,3,-1
Cc1c(Cc2ccccc2)c(=O)oc2cc(OCc3nn[nH]n3)ccc12,36*,38*,44*
O=C1NC2(CCc3ccccc31)CCN(Cc1ccc3nccnc3c1)C2 (centres undefined),-9,-24,-16
COc1ccc(CN2C[C@H]3CCN(C(=O)c4ccccn4)CC[C@H]3S2(=O)=O)cc1,9,22,14
CCOC(=O)c1ccc(NC(=O)Cn2cnc3c(nnn3-c3cccc(Cl)c3)c2=O)cc1,33*,13,-11
